mHTT-CaM PPI inh = inhibitors of human mutant huntingtin-calmodulin interaction; P42858; actives 3.6% (n = 190,000); inhibition, % at 15 µM; AlphaScreen His-mHTT/GST-CaM binding, luminescence;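 further: 0% = both proteins with DMSO and 100% = one protein alone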
Pf apPOL inh = Pf-apPOL DNA polymerase inhibition; Recombinant Pf-apPOL, molecular beacon fluorescence, 1.5 h; inhibition, % at 10 µM; actives 0.25% (n = 210,000)
Active calls of the source: *; / = not tested or not shown; ! = not active in a repeat. Hits are enriched below; roughly 3.6% of the tested compounds scored in any of these assays. No stated cut-off is given here; in the data, active means inhibition above about 50%; inactive means the rest.

SMILES	mHTT-CaM PPI inh	Pf apPOL inh
N#CC1=C(N)SC(N)=C(C#N)C1c1ccc(Cl)c(Cl)c1	98*	-2
O=C(O)c1cccc(N=Cc2cccc([N+](=O)[O-])c2O)c1	-3	83*
Cc1cccc(NC(=O)C2CC(=O)N(c3ccc(C(C)C)cc3)C2)n1 (configuration not stated)	-3	-7
CCC(=O)Nc1ccc(O)c(-c2nc3cc(C)ccc3o2)c1	6	54*
O=C(CSc1nnc2nc[nH]n12)Nc1nc2cc([N+](=O)[O-])ccc2s1	3	-9
CCc1ccccc1NC(=O)N1CCC(n2cnc3cc(F)ccc3c2=O)CC1	-8	0
COc1ccc2c(c1)C(C)=CC(C)(C)N2	94*!	-4
CC(=O)Nc1cccc2c(C(=O)NC(C)c3ccc(C)cc3C)ccnc12 (configuration not stated)	0	0
Cc1nc(-c2cn(C)c3ncccc23)sc1C(=O)N1CCN(c2ccccc2)CC1	55*	-6
Cc1nn2c(=O)/c(=C/c3ccc(-c4ccc(Br)cc4)o3)sc2nc1=O	11	-3
COc1cc2c(cc1OC)/C(=C/c1cc(OC)c(OC)c(OC)c1)C(=O)N2	50	/
O=c1oc2c(Br)c(O)c(Br)cc2s1	43	-6
Cc1ccc(NC(=O)C2CC(=O)N(c3ccc(F)cc3)C2)cc1 (configuration not stated)	-5	-4
Oc1ccc(-c2nc(-c3ccc(F)cc3)c(-c3ccncc3)[nH]2)cc1	/	17
O=C(CCc1csc2nc(C3CC3)cn12)NCCC1=CCCCC1	1	-6
CCOc1ccccc1C(=O)N1CCC2(CC1)Nc1ccccc1-n1cccc12	16	-4
COc1cc(/C=C2\C(=O)Nc3ccc(Br)cc32)cc(Br)c1O	100*	-6
O=C1[C@H](Cc2ccccc2)NCCCC[C@@H](c2ccc(Cl)cc2)N1Cc1ccccc1	91*	-4
CC(C)(C)[C@H]1CCC(=O)N([C@H](COc2ccccc2)Cc2ccccc2)CC1	64*	9
Cc1c(C(=O)NCCOc2ccc3c(c2)OCO3)cccc1[N+](=O)[O-]	6	-9
CCCc1nc2c(c(=O)n1CC(=O)NC1CCCC1)CCN(Cc1ccccc1)C2	3	-5
COc1cc(O)c(C(CCN2CCCCC2)c2ccc(N(C)C)cc2)c(OC)c1 (configuration not stated)	30	-7
COc1cccc(N=c2oc3c(C)ncc(CO)c3cc2C(=O)Nc2ccc(C)cc2)c1	6	17
O=C(c1ccccc1C(F)(F)F)N1CCN(C(=O)C2CC2c2ccc3c(c2)OCO3)CC1 (configuration not stated)	-1	-1
CCNc1cc(N2CCC(CCC(=O)NCc3ccc(F)c(Cl)c3)CC2)ncn1	-1	-5
SMILES	mHTT-CaM PPI inh	Pf apPOL inh
COc1ccc(C)cc1NC(=O)C1CCN(S(=O)(=O)c2ccc(F)cc2)CC1	0	-8
CCn1c(N2CCC(C(=O)NCc3ccco3)CC2)cc(=O)n(C)c1=O	52*	-4
Cc1cccc(C(=O)NC(Nc2ccc([N+](=O)[O-])cc2)C(Cl)(Cl)Cl)c1 (configuration not stated)	38	-1
Cc1ccc(C(Nc2ccccn2)c2ccc3ccc(C)nc3c2O)cc1 (configuration not stated)	72*	-12
O=C(NCc1cccc(Br)c1)c1cnn2c3c(cnc12)CCCCCC3	-7	-3
CCc1n[nH]c(CC)c1NC(=O)c1cccc(OC)c1	-8	2
CC1=NN(c2ccccc2)C(=O)/C1=C/c1ccc(Cl)cc1	53*	6
O=C(NCc1ccco1)c1ccc(-c2cc(Cl)ccc2Cl)o1	0	2
COc1ccccc1NC(=O)N1CCN(C)c2ccccc21	61*	0
O=C(c1ccn2c(-c3ccc(F)cc3)nnc2c1)N1CCN(c2ccccc2)CC1	3	-1
CC(C)Cc1ccc(CN2C(C(C)C)C(=O)N(Cc3cn(CCC4OCCO4)nn3)CCS2(=O)=O)cc1 (configuration not stated)	8	-8
Fc1ccccc1-c1nc(N2CCOCC2)c2ccccc2n1	-4	6
O=C(c1cc2cc(Br)ccc2oc1=O)N1CCSC1c1ccc([N+](=O)[O-])cc1 (configuration not stated)	12	1
CCCCCCN1C[C@@H](n2cc(C3CC3)nn2)[C@H](O)C[C@@H]1c1ccc(Cl)cc1	23	1

Compound activity (PubChem)
